# CapD inh = Bacillus anthracis CapD inhibitors, primary screen, biochemical, fluorescence intensity | CapD gamma-glutamyltranspeptidase (Bacillus anthracis Ames Ancestor) | purified CapD enzyme, fluorescence intensity read-out; active compounds read low | z-score (test concentration not listed) | 140,000 tested, 0.23% active | AID 492967, 2010; in the data active means z-score mostly below about -2.9, no sharp cut-off; inactive means mostly above about -1.9
# Hits are given with their value; i = inactive. Shown is part of a subset that was picked to be rich in hits.
SMILES,CapD inh
COC(=O)/C(C#N)=C/c1ccc(C)o1,i
O=C(Nc1ccc(Oc2ccc(Cl)c3ccccc23)c(Cl)c1)c1cc(Br)cc(Br)c1O,i
Cc1[nH]c(=O)c(C#N)c(C)c1Cl,i
O=C(Nc1ccccc1-c1nc2ccccc2[nH]1)c1ccc(S(=O)(=O)N2CCc3ccccc32)cc1,i
O=S(=O)(NC1CCCc2ccccc21)c1cccs1 (centres undefined),-1.7
O=S(=O)(c1ccc(Br)s1)N1CCN(Cc2ccccc2)CC1,i
Cc1ccccc1-c1nc(SCc2ccc(F)cc2)c(C#N)c2c1CCC2,i
O=C(COc1ccccc1)n1cc(Br)cn1,i
CC(=O)N1C(=O)/C(=C\C(=O)c2ccc(C)cc2)c2ccccc21,i
CN(C)/C=C/C=C1\CCCC1=O,-9
CCC#CCOC(=O)N1CCN(c2ccc(C(F)(F)F)cn2)CC1,i
CC(=O)Oc1ccc(N(C(C)=O)S(=O)(=O)c2ccc3ccccc3c2)cc1,i
CCOC(=O)c1c[nH]c(=S)[nH]1,i
Cc1ccc(C)n1NC(=O)c1ccco1,i
O=C(CSc1nnc(CNC(=O)c2ccco2)o1)NCc1ccccc1,i
CCOC(=O)C1=C(O)c2ccccc2C1=O,i
O=C(NCCc1ccccc1)C1CCN(c2ncnc3c2sc2cccc(F)c23)CC1,i
CCc1ccc(NS(=O)(=O)c2ccc3[nH]cc(C(=O)N(CC)CC)c(=O)c3c2)cc1,i
Cc1cc(NC(=O)c2ccc(C(F)(F)F)cc2)no1,i
COc1cc(C(=O)NN2S(=O)(=O)c3ccccc3S2(=O)=O)cc(OC)c1OC,i
CN(Cc1ccccc1)S(=O)(=O)c1ccc2c(c1)oc(=O)n2C,i
CN(C)c1ccc(/C=C2/C(=O)NC(=O)N(C3CCCCC3)C2=O)cc1,i
O=C(Nc1ccccc1C(=O)NN1S(=O)(=O)c2ccccc2S1(=O)=O)c1ccccc1Cl,i
CCCn1c2ccccc2c2nnc(SC(C)C)nc21,i
CC(C)CCOc1ccc2c3c(c(=O)oc2c1)CCC3,i
SMILES,CapD inh
Cc1nn(-c2ccccc2)c2nc3ccccc3c(N3CCOCC3)c12,i
Cc1ccc(Cn2c(C)c3cn[nH]c(=O)c3c2C)cc1,i
COc1ccc(OC)c(/C=C2/SC(=S)N(CC(=O)O)C2=O)c1,i
CCOc1ccc2c(c1)-c1c(ssc1=S)C(C)(C)N2C(=O)CSc1ncn(C)n1,i
CSC(C)C(=O)C1=C(O)c2ccccc2C1=O (centres undefined),i
CC1C/C(=C\C=C\N(C)C)C(=O)/C(=C/C=C/N(C)C)C1 (centres undefined),i
CSc1nc(N)nc2sc3c(O)cc(=O)[nH]c3c12,i
CCc1[nH]c(=O)c(C#N)c2c1CCCC2,i
CCCn1c(/N=C/c2c[nH]c3ccccc23)nc2ccccc21,-4.1
COc1cc(/C=C2/SC(=S)N(CC(=O)O)C2=O)cc(OC)c1OC,i
COc1cc(C=C2C(=O)NC(=O)NC2=O)ccc1OCCOc1ccc(C(C)(C)C)cc1,i
O=C(NN1S(=O)(=O)c2ccccc2S1(=O)=O)c1ccco1,-5.7
CSC1=N/C(=C/c2ccco2)C(=O)N1,i
CC(=O)Oc1ccc(C2Nc3ccc(C)cc3C3C=CCC32)c(OC(C)=O)c1 (centres undefined),i
CCc1ccc(N(C)S(=O)(=O)c2ccc3[nH]cc(C(=O)N4CCCCCC4)c(=O)c3c2)cc1,i
Cc1c(C(=O)NN)nn(-c2ccccc2)c(=O)c1C#N,i
NS(=O)(=O)c1cc([N+](=O)[O-])c(N2CCN(C(=O)OCCN3CCN(Cc4ccc(Oc5ccccc5)cc4)CC3)CC2)s1,i
CCC(C)NC(=O)c1ccc(CS(=O)(=O)Cc2cccc(C)c2)o1 (centres undefined),i
CCc1ccc(NS(=O)(=O)c2ccc3[nH]cc(C(=O)N4CCCC4)c(=O)c3c2)cc1,-5.9
CCc1[nH]c(=S)[nH]c(=O)c1C#N,-6.48
Cc1ccc(Cn2c(=O)c3ccccc3n3nncc23)cc1,i
COc1ccc(NC(=O)C(c2ccc(OC)cc2)N(C)C(=O)Cc2c[nH]c3ccccc23)cc1 (centres undefined),i
CCCS(=O)(=O)c1c(S(=O)(=O)CCC)c2c3ccccc3ccn2c1C(=O)c1ccccc1,i
CC(C(=O)O)N1C(=O)/C(=C/c2ccccc2Cl)SC1=S (centres undefined),i
O=C(CSc1nc2ccccc2n1S(=O)(=O)c1ccccc1)Nc1ccc([N+](=O)[O-])cc1Cl,i
SMILES,CapD inh
COC(=O)C(=C/C=C/c1ccccc1)C(=O)OC,-4.48
COc1ccc(OCC(=O)NCC(=O)O)cc1,i
COC(=O)CCN1C(=O)/C(=C\c2ccc(O)c(OC)c2)SC1=S,i
CCOc1ccc(-n2nc(C(=O)N3CCC(C(N)=O)(N4CCCCC4)CC3)c3ccccc3c2=O)cc1,i
CC(=O)N1C(=O)c2ccccc2C1=O,-5.4
O=C(O)CCCC(=O)Nc1ccccc1Oc1ccccc1,-2
O=C(CSc1nc2c(oc3ccccc32)c(=O)n1-c1ccccc1)Nc1ccccc1,i
O=c1ccc2cc3c([nH]c4ccc(Br)cc43)oc-2c1O,-7.81
CCOC(=O)c1ccc(NC(=O)c2ccc3ncsc3c2)cc1,i
N#Cc1ccc(CSc2nc3ncccc3c(=O)n2Cc2ccccc2)cc1,-6.5
O=C(O)c1ccc(C2Nc3ccccc3C3C=CCC32)cc1 (centres undefined),-7.87
COc1ccc(S(=O)(=O)N(C(C)=O)c2ccc3oc(=O)sc3c2)cc1,i
COc1ccc(-c2cc(C(F)(F)F)n3nc(C(=O)Nc4ccc(Cl)cn4)cc3n2)cc1,i
CCO/C=C1\SC(=S)N(c2ccc(Cl)cc2)C1=O,i
CN(C)C(=O)/C(=C/C=C/c1ccccc1)NC(=O)c1ccccc1,i
O=C(CCS(=O)(=O)c1cccs1)NC1CCCc2ccccc21 (centres undefined),i
COc1cccc(-c2cc(C(F)(F)F)nc(-n3cccn3)n2)c1,-3.4
CCO/C=C1/SC(=S)N(CCc2ccc(Cl)cc2)C1=O,i
O=C(Nc1ccc(Br)cc1F)c1cc(S(=O)(=O)N2CCN(c3ccccc3)CC2)ccc1F,i
COc1cc(OC)c(OC)cc1/C=C1/SC(=S)N(CC(=O)O)C1=O,-3.8
CN1C(=O)/C(=C2/Sc3ccc(Cl)cc3N2C2CCCCC2)SC1=S,i
COC(=O)NC1Sc2ccccc2N=C1c1ccccc1 (centres undefined),i
COc1ccccc1NC(=O)/C=C/c1ccccc1,i
CC(=O)N1CCn2c1nc(N(C)C)nc2=O,i
C=CCOc1ccc(/C=C2\SC(=N)N(c3nccs3)C2=O)cc1OCC,i
CN1CCN(CCCNC(=O)OCCCCc2ccccc2)CC1,i
O=C(Cc1ccccc1)c1cc(O)c(O)cc1O,-7.6
CCOC(=O)c1c(C)nsc1NC(=O)C1CCC1,i
COCCCNS(=O)(=O)c1cc(Cl)sc1Cl,i

# Bioassay records from PubChem BioAssay.
